High-throughput results (PubChem BioAssay)
Pf growth 96h = P. falciparum growth inhibition at 96 hour, primary screen for plastid delayed-death inhibitors; P. falciparum luciferase reporter growth, 96 h; AID 504834; hit rate 6.9% among 320,000; Potency, µM (series often up to 28.7 µM), for the others: at the highest dose activity change, negative = inhibition, usual class: inhibitors; further: potency means the concentration at half of the fitted maximal effect; on the % scale 0 is the no-effect control and ±100 the full control effect
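Readout is luminescence from an integrated firefly luciferase in P. falciparum. Red cells, 2% hematocrit and 0.05% parasitemia final, were cultured with compound through two parasite generations (96 hours) at 37 C, 5% CO2.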
Cycloheximide cs = affects cycloheximide protein synthesis inhibition readout, counter-screen; max response, %; hit rate 12% among 300,000; cell reporter, cycloheximide protein synthesis inhibition counterscreen; in the data active means max response mostly above about 13%, no sharp cut-off; inactive means mostly below about 14%; further: read at 38.3 µM for the half of the compounds with a filed dose; 0% is about no effect
Shiga inhibitor = blocks Shiga toxin action in Vero cells; AID 2315; inhibition, % at 38.7 µM; Vero cells, Shiga toxin protein synthesis inhibition reporter; hit rate 9.2% among 290,000; in the data active means inhibition mostly above about 28%, no sharp cut-off; inactive means mostly below about 43%; further: 0% is about no effect
HCMV antiviral = inhibitors of human cytomegalovirus. AID 1259415. activity change, negative = inhibition, % at 57.5 µM. hit rate 4.5% among 410,000. HFF cells, HCMV-luciferase reporter, 72 h; active compounds read low; in the data active means activity change below about -60%; inconclusive means no clear call, values can overlap the other calls; inactive means above about -39%; further: on the % scale 0 is the no-effect control and ±100 the full control effect
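Steps: HFFs plated, 16 h 37C; compounds added; HCMV-luciferase added to MOI 1 PFU/cell; 72 h 37C; OneGlo reagent, 5 min room temperature; luminescence read, normalized to controls.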
HCV inhibitor = inhibitors of hepatitis C virus infection. Huh7.5.1 HCVcc-Cre infection, luciferase reporter, 44 h. Potency, µM (top dose mostly 41.8 µM), inactives show at the highest dose activity change, negative = inhibition, usual class: inhibitors. hit rate 3.4% among 340,000. AID 651820; further: potency means the concentration at half of the fitted maximal effect; on the % scale 0 is the no-effect control and ±100 the full control effect
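Luciferase read-out (15 sec integration) after a 15 min room-temperature substrate step quantifies HCVcc-Cre infection. Cells, 1,000 per well, had compound added 4 h post-plating, then virus at ~0.5 moi, and were cultured 44 h.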
Pf growth 48h = P. falciparum growth inhibition at 48 hours (one generation); P. falciparum luciferase growth in erythrocytes, 48 h; Potency, µM (top dose mostly 28.7 µM), without a hit: at the highest dose activity change, negative = inhibition, most hits filed as inhibitors; hit rate 5.9% among 310,000; further: potency means the concentration at half of the fitted maximal effect; on the % scale 0 is the no-effect control and ±100 the full control effect
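In quantitative HTS format, infected erythrocytes bearing luciferase-reporter parasites were treated for a single generation at 37 C. Luminescence after adding detection reagent served as the growth measure.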
* marks the source's active call; other numbers are inactive results; i = inactive; ? = inconclusive; · = not tested or not shown; [ ] = dose if it differs, or a comment. Compounds with a hit are over-represented: about 21% of the library has one in this group of screens. Unless noted, the call rests on the fitted dose curve; in most records, active means well fitted inhibition curve with a large enough effect; inconclusive means small, poorly fitted or top-dose-only effect, or another doubt; inactive means no such curve, though single readings can be large or run the other way.

SMILES	Pf growth 96h	Cycloheximide cs	Shiga inhibitor	HCMV antiviral	HCV inhibitor	Pf growth 48h
O=S1(=O)N=C(Nc2ccc(N3CCOCC3)c(Cl)c2)c2ccccc21	-4%	48*	85*	25	-12%	59%
C/C(N)=C(/C#N)C(=O)CSc1nc2cc(Cl)ccc2c(=O)n1-c1ccc(C)cc1	28%	9	-46	?	7.1µM*	21%
Cc1ccsc1/C=N/NC(=O)CC(=O)NCC(C)C	-19%	-3	-11	-7	12%	33%
COc1ccccc1-c1cc(C(=O)Nc2cc(OC)c(OC)c(OC)c2)no1	·	·	·	-29	·	·
COc1cc(OC)c(OC)cc1CN1CCCC(C(=O)c2ccccc2SC)C1 (centres undefined)	3.7µM*	-2	27	-11	-1%	-7%
COc1cc2c(cc1OC)CC(C(=O)NCc1ccccc1)NC2 (centres undefined)	-11%	3	-13	12	-9%	-5%
COc1ccc(NC(C)=O)c(C)c1	-18%	-3	-10	5	1%	-1%
COc1ccccc1CNC(=O)c1cc2c(s1)-c1ccccc1OC2	·	·	·	31	·	·
O=C(NCc1cccs1)c1cc2c(s1)CCCC2	111%	45*	86*	115	?	120%
CCc1ccc(S(=O)(=O)Nc2c(C)nn(C)c2C)cc1	7%	11	27	-69*	13µM*	·
O=C(Nc1ccc(Br)cc1)N1CCC(CN2CCCC2)CC1	·	·	·	-19	·	·
CCOC(=O)C1CCN(c2ncnc3c2c(-c2ccccc2)cn3-c2ccc(Cl)cc2)CC1	·	·	·	-2	·	·
CC(=O)c1ccc(NC(=O)c2cc3c(=O)oc4ccc(C)cc4c3s2)cc1	·	·	·	-93*	·	·
CC(C)Cc1nc2oc3c(NCC(C)O)ncnc3c2c2c1CCCC2 (centres undefined)	-19%	-2	7	-20	?	?
CCNC(=O)N[C@H]1CC[C@@]23CCCN2C(=O)CCC[C@H]3C1Cc1ccccc1 (some centres undefined)	·	·	·	-6	·	·
COC(=O)c1cccc(NC2=NS(=O)(=O)c3ccccc32)c1	·	·	·	3	·	·
O=c1c2c3c(sc2nc2n1CCCC2)CCCCC3	·	44*	51	46	?	23%
CCOC(=O)C1=NN(c2ccccc2)C(=O)/C1=C\c1ccc(N(C)C)cc1	7%	-2	10	-11	11%	8%
O=C(C1=C[C@@H](c2ccc(C(F)(F)F)cc2)C[C@@H](OCc2ccc(CO)cc2)O1)N1CCN(Cc2ccc3c(c2)OCO3)CC1	2.3µM*	11	5	5	?	?
CCOc1nc(SCCOc2ccc(Cl)cc2Cl)nc(N(C)C)n1	-29%	-6	-9	-16	?	?
Cc1cc2c(cc1S(=O)(=O)Nc1ccc(C(C)C)cc1)OCCN2C	12µM*	·	·	-13	·	?
Cc1cc(=O)oc2cc(O)c(N=Nc3ccccc3)cc12	32%	-3	-6	1	18%	?
O=C(CSCCO)Nc1ccc(C2CCCCC2)cc1	·	48*	97*	88	6%	80%
COc1ccc(-c2nnc(SCc3cc(C)cc(C)c3)o2)cc1	?	-1	-2	-23	?	-14%
O=C(CCNC(=O)c1ccc(Cl)cc1)Nc1ccncc1	-1%	·	·	-31	3%	0%
SMILES	Pf growth 96h	Cycloheximide cs	Shiga inhibitor	HCMV antiviral	HCV inhibitor	Pf growth 48h
O=C(Nc1ccc(Cl)cn1)c1cccc(F)c1	147%	32*	121*	79	?	109%
CCOC(=O)c1c(C)nc2sc(C(N)=O)c(N)c2c1-c1ccccc1	?	-2	-7	-62*	-21%	·
Cc1sc2nc(-c3ccccc3)oc(=O)c2c1C	?	66*	113*	-1	3%	40%
CC(C)N(C(=O)CSc1nc2ccccc2n1Cc1ccc(F)cc1)C(C)C	27%	9	-6	3	?	4.7µM*
Cc1ccc(-n2ncc(Cl)c2C(=O)NCc2ccccc2)cc1	82%	42*	58*	3	-9%	89%
O=c1ccc2cc(S(=O)(=O)Nc3ccc(F)c(Cl)c3)ccc2[nH]1	·	·	·	8	·	·
C[C@@H]1O[C@@H](O[C@@H]2C=C3CC[C@@H]4C(CC[C@]5(C)[C@@H](c6ccc(=O)oc6)CC[C@]45O)[C@@]3(C)CC2)[C@H](O)[C@H](O)[C@H]1O (some centres undefined)	-7%	·	·	-97*	0.56µM*	-11%
CN(C1CCCCC1)S(=O)(=O)c1ccc2c(c1)c(=O)c(C(=O)NCCN1CCCC1)cn2C	?	-6	5	-38	-12%	·
CC(C)CCn1nnnc1CN1CCN(c2ccc(F)cc2)CC1	?	-3	-11	-102*	5%	-1%
O=S(=O)(c1ccc(F)cc1)N1CCCC1	?	1	·	4	-5%	?
Cn1c(=O)c(C(=O)CN2CC(=O)Nc3ccccc32)c(N)n(Cc2ccccc2)c1=O	5.2µM*	-2	-3	-5	16%	-33%
CCCCc1nc2cc(C(=O)N3CCCC(COC)C3)ccc2o1 (centres undefined)	?	63*	73*	59	8%	41%
CCn1nccc1C(=O)Nc1ccc(Cl)cc1Cl	-8%[5.75 µM]	23*	40*	28	?	38%
Cc1ccc(NC(=O)c2ccc(CNS(=O)(=O)c3ccc4c(c3)C(C)(C)C(=O)N4C)cc2)cc1C	·	·	·	-22	·	·
O=[N+]([O-])c1ccc2c3n([n+]([O-])c2c1)CCN=C3c1ccc(Cl)cc1	?	·	·	-2	?	12µM*
CCOC(=O)C=C(C(=O)OCC)C(=O)OCC	11%	-2	7	13	14%	0%
CCCCc1ccc(NC(=S)N2CCN(c3ncccn3)CC2)cc1	6%[5.75 µM]	0	-15	-6	?	-17%
CCCOc1cccc(OCCSc2nc(C)cc(=O)[nH]2)c1	·	46*	31	-21	-3%	5%
CCOC(=O)Cc1c(C)nc2c(-c3ccc(Cl)cc3)cnn2c1C	13%	18	49*	2	-10%	?
CCN(c1ccccc1)S(=O)(=O)c1cccc(C(=O)N(C)CCOc2ccccc2)c1	?	·	·	-25	?	-8%
CC1(C)Cc2c(sc3c2c(=N)n(Cc2ccco2)c(=O)n3CC(=O)Nc2cccc(Cl)c2)CO1	10µM*	12	-9	32	?	?
OCCCn1c(C2CCCN2c2nc(-c3ccc(Cl)cc3)cs2)nc2cc(Cl)c(Cl)cc21 (centres undefined)	·	·	·	0	?	·
Nc1c(C(=O)OC2CCCCC2)c2nc3ccccc3nc2n1CC1CCCO1 (centres undefined)	13µM*	-3	9	-12	10µM*	?
CC(=O)N1CCc2c(sc3c2c(=O)n(-c2cccc(Cl)c2C)c(=O)n3Cc2ccccc2C)C1	·	·	·	-37	·	·
COc1ccc(CCn2c3c(c(=O)[nH]c2=O)C(NC(=O)c2ccccc2)(C(F)(F)F)C(=O)N3)cc1OC (centres undefined)	·	·	·	6	·	·
Cc1cc(NC(=O)c2sc3ccccc3c2O)no1	303%	62*	82*	76	4%	125%
COc1ccc(CC(=O)c2ccc(O)cc2O)cc1	-42%	49*	59*	3	2%	85%
O=C(N/N=C/c1ccccc1)c1[nH]c2ccc(Br)cc2c1-c1ccccc1	38%	0	-10	-99*	?	14%
